# Results: the supplement of paper PMC12632987
# T1: USP38, Q8NB14
# T1 chain: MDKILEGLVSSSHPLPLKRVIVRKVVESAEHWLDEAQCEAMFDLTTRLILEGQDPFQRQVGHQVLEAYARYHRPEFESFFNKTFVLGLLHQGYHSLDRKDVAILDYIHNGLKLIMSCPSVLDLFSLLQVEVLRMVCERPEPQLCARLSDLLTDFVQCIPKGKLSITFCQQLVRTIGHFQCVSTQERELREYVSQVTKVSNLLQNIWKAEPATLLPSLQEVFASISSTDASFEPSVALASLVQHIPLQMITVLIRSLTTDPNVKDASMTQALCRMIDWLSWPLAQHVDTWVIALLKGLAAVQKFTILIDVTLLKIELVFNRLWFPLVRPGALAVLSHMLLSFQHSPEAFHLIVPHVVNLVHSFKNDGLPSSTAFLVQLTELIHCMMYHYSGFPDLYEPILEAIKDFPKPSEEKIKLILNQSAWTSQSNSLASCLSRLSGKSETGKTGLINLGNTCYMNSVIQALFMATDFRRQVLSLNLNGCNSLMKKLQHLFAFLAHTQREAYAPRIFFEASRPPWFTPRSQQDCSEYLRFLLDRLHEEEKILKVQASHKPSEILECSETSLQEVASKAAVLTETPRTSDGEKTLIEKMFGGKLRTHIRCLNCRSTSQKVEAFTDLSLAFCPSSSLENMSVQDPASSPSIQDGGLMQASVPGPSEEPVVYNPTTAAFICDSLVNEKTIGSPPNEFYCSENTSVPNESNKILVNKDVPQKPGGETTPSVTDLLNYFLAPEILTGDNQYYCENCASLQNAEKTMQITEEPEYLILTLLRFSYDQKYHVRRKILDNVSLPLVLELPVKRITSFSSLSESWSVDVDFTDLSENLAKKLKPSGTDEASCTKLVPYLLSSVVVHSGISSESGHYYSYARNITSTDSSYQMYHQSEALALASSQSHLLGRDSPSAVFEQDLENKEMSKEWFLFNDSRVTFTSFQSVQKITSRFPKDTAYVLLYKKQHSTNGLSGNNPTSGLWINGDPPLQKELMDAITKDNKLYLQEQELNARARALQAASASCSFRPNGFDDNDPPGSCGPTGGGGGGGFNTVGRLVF
# B1: usp_38_diff_out_4_99_571 (protein)
# chain: EKEKIVEEVKKLKEEAEKLLKEAKEAKKLSTEERRKKAEEIRKKLDELAKEMGKLYFEARDSGDKELIEEVNKEADEFVDAYEKAATELFELEAEVEEEE
# B2: usp_38_diff_out_4_99_575 (protein)
# chain: EKEEMVERVKRLTEEVRRLLEEVEAARTLSPEERRALAERASAELDRLAEEMGKIYFEARDSGDKELIKAVTEAGDEFVDAYERAGLALAELRNEVDEES
# B3: usp_38_diff_out_4_99_572 (protein)
# chain: EREEMVERMKELTERLKELTARAKAARALPPAERAAAAAALREELDRLAREAGEIYFRARDSGDKELIEEVGKVADEFVDAYLEAGTALNELEAEVDAAA
# B4: usp_38_diff_out_4_99_570 (protein)
# chain: KKEELVERAKELKERAEELLKEAKKARELSTEERAKKAAEIDKELDELAKEMGEIYFEARDSGDEELIEAVTEVADEFVKAYEKAATELFELQAEVQEEQ
# B5: usp_38_diff_out_4_99_573 (protein)
# chain: KKEELVEEVKRLTEEVKEIKKEAEAAKSLPLEERRATAEELRRRLDELARRMGEIYFEARDSGDEELIEAVEEEADKFVDEYLKAGTALNELESEVLEAE
# B6: usp_38_diff_out_5_164_583 (protein)
# chain: GVEEYLARLDAIKKETIEELDKLLEEAKKNPEKLEEYKKKITEITNKAINEMTKVTTEALEEFPEQAETILAHYSERIDELLKHYNEVMKELEKLKKELE
# B7: usp_38_diff_out_4_99_568 (protein)
# chain: MKEEKVKEVKELTERAKELLEKAKEAFELSHEERKKKAEELRKELDELAKRMGAIYFEARDSGDEELIEAVTEEADEFVDAYNEAAEALNLLEHEVLEEE
# B8: usp_38_diff_out_4_99_578 (protein)
# chain: EKEKKVEELKKLTEKAKELKKEAEAAKTLSLEERKKKAEELRKELDKIAEEAAKIYFEARESGDKELIEAVEKEAKKFVDAYLEAGTALNELQHEVDEAE
# B9: usp_38_diff_out_4_99_574 (protein)
# chain: EKEEKVKKAEEIAKKLEELLKEAKKARELSTEERRKKAEEIRKELDELAKELGKIYFEARDSGDKELIKEVEEVAKKAVDAYEKAATELFELEDEVQQEE
# B10: usp_38_diff_out_4_99_566 (protein)
# chain: MKEELVKKVKELKKKAEELKKKAEEAFKLDHEERKKVAEELEKELDEIAKEMGAIYFSARDSGDAELIKAVQKEADEFVDAYNEAATALNELRHLVLEEE
# B11: usp_38_diff_out_4_99_569 (protein)
# chain: EKEKKVKEVKKIKEKIEELLKEAEEAEKLSVEERRKKAEEIRKELDELAKKLGKLYFEARDSGDKELIEAVNKEADKAVDAYKEAATKLHELEAKVQEEE
# B12: usp_38_diff_out_4_99_580 (protein)
# chain: EKEKKVKELKKLTEEAKKIKEEAEAAKSLPLEERKKKAEELRKRLDELAKRAAAIYFEARDSGDEELKKAVEEEADKFVDAYLEAGTALNELEHLVLEEE
# B13: usp_38_diff_out_4_99_579 (protein)
# chain: EKEKMVERLKELTKRAERLREEAEAAFSLPLEERRELAERLREELDRLAEEAAEIYFEARDSGDEELIKAVEKEADKFVDAYLAAGTALNELEHLVLEEE
# B14: usp_38_diff_out_5_164_582 (protein)
# chain: GVEEYLAEMEAIRDETIAKLDALLAEAKENPEKLDEYKKEITDTTNEAINRMTEVTTRALEEHPEKAEEILARYSELMDELLTHYNAVMEELEKLKEELE
# B15: usp_38_diff_out_4_99_577 (protein)
# chain: EKEKKVEEVKKIKEELKKLKEEAEAAKKLPLEERKKVAEELSKRLDELAKRLGKIYFEARDTGDKELIKAVTEEANKAVDEYLKAATALNELQSLVDEER
# B16: usp_38_diff_out_4_99_565 (protein)
# chain: EKERMVEEVRRLTERARELLERARAAFELPPEERRRTAEELARELDELARRMGAIAFAARDSGDPELIKAVNEEADEFVDAYTEAATALNELRHLVLQEE
# Molecular target: T1, USP38, Q8NB14
# Assay: median log2 fold change of GCK-ALFA target abundance (FLAG IP / Myc IP barcode read proportion) (log2 ratio); each designed protein is fused to an ALFA-tag nanobody in HEK293 cells to bring the named protein to FLAG-tagged glucokinase (GCK); Myc marks an untargeted standard; higher = target protein stabilised (more abundant)
# Conditions: target protein: 3xFLAG-MCP-GCK-ALFA reporter; HEK293 landing pad (RPLP)
# How it was run: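 HEK293 landing-pad cells received a recombined binder library fused to the ALFA nanobody and were induced with 2 μg mL^−1 doxycycline, then transfected with a plasmid encoding a FLAG-tagged target and a Myc-tagged standard. Lysates were collected after 48 h for anti-FLAG and anti-Myc immunoprecipitation, and the circular RNA barcodes were reverse transcribed, amplified and sequenced. Target abundance for each binder is the median log2 ratio of FLAG to Myc barcode read proportions. Barcodes had to reach a proportion of at least 10^−7 in both replicates, each binder needed at least 3 barcodes per replicate, a pseudocount of 10^−6 was applied, and the two replicates were pooled.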
row,Binder,median log2 fold change
1,B1,-0.355
2,B2,-0.45
3,B3,0.235
4,B4,-0.0709
5,B5,0.007
6,B6,0.0633
7,B7,-0.28
8,B8,-0.163
9,B9,-0.356
10,B10,0.0841
11,B11,-0.151
12,B12,0.145
13,B13,-0.154
14,B14,-0.0672
15,B15,-0.345
16,B16,0.126
